# “And” between values parts separate entries of the source, which are not always exact repeats. Identical values can stand only once. The source holds several records for some structures; these can differ, active in one and inactive in another. The source made the active and inactive calls. The calls were made as follows: active = hit-call score of the fitted dose curve at least 0.9, where 1 is the maximum; inactive = score below 0.9.
# Tests used:
# [1] = read-out: Vascular cell adhesion molecule 1 (VCAM1), VCAM1 (gene 7412); assay: BSK_IMphg_VCAM1: BioMAP Diversity Plus: IMphg Assay for Vascular cell adhesion molecule 1 (VCAM1) Biomarker Activity (AID 2284286); details: primary human endothelial cells with macrophages
# Procedure, shortened: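 Human venular endothelial cells co-cultured with macrophages; VCAM-1 quantified by ELISA 24 h after dosing, fitted in the positive direction against DMSO. Cytotoxicity was checked in parallel cultures by SRB total-protein staining (0.1% SRB after 10% TCA fixation, 560 nm).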
# [2] = read-out: Intercellular Adhesion Molecule 1 (ICAM1), ICAM1 (gene 3383); assay: BSK_hDFCGF_ICAM1: BioMAP Diversity Plus: hDFCGF Assay for Intercellular Adhesion Molecule 1 (ICAM1) Biomarker Activity (AID 2284287); details: primary human foreskin fibroblasts
# Description: BSK_hDFCGF is a cell-based, multiplexed-readout assay that uses foreskin fibroblast, a human skin primary cell, with measurements taken at 24 hours after chemical dosing in a 96-well plate.BSK_hDFCGF_ICAM1 is an assay component measured in the BSK_hDFCGF assay. It measures ICAM-1 antibody related to regulation of gene expression using ELISA technology.Data from the assay component BSK_hDFCGF_ICAM1 was analyzed at the endpoint, BSK_hDFCGF_ICAM1, in the positive analysis fitting direction relative to DMSO as the negative control and baseline of activity. Using a type of binding reporter, gain or loss-of-signal activity can be used to understand protein changes. To generalize the intended target to other relatable targets, this assay endpoint is annotated to the 'cell adhesion molecules' intended target family, where the subfamily is 'Immunoglobulin CAM'.
# (§1) The levels of cell surface (or secreted, indicated by the prefix "s") biomarker endpoints were measured by ELISA. Overt cytotoxicity to cells in confluent adherent cultures (all systems other than the BT system) was assessed by measuring total protein levels using sulforhodamine B (SRB) staining in parallel cultures at the time of biomarker measurements, indicated as SRB endpoints. For proliferation assays for adherent cell types, individual cell types are cultured at sub-confluence and relative cell numbers quantified by SRB staining at time points optimized for each system (48 h: 3C and CASM3C systems; 72 h: BT and HDF3CGF systems; 96 h: SAg system). SRB was performed by staining cells with 0.1% SRB after fixation with 10% TCA and reading wells at 560 nm.Viability and proliferation of PBMC (T cells) was quantified by Alamar Blue reduction for the SAg and BT systems. For PBMC viability (referred to as PBMC Cytotoxicity within the assay endpoint names), cells were plated (75,000/well in a 96-well plate) and then chemical samples added for 1 h before addition of activators, SEB and TSST-1 (20 ng/mL final concentration each). Cells were incubated for 90 h. Then, Alamar Blue (20 uL/well) (Invitrogen, Cat DAL1100) was added for 6 h, and the plates were read with a fluorescence microplate reader at 546/580 nm (excitation/emission). For PBMC proliferation, cells were plated and activated as above but incubated for only 16 h prior to addition of Alamar Blue. Plates were read after 6 h.
# [3] = read-out: CD40, CD40 (gene 958); assay: BSK_IMphg_CD40: BioMAP Diversity Plus: IMphg Assay for CD40 Biomarker Activity (AID 2284288); details: primary human endothelial cells with macrophages
# Procedure, shortened: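 Venular endothelial cells co-cultured with macrophages (human primary), CD40 measured by ELISA 24 h after dosing. Positive-direction fit vs DMSO baseline; cytotoxicity tracked by SRB total-protein staining in parallel cultures.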
# [4] = read-out: TIMP metallopeptidase inhibitor 2 (TIMP2), TIMP2 (gene 7077); assay: BSK_hDFCGF_TIMP2: BioMAP Diversity Plus: hDFCGF Assay for TIMP metallopeptidase inhibitor 2 (TIMP2) Biomarker Activity (AID 2284289); details: primary human foreskin fibroblasts
# Procedure, shortened: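 Primary human foreskin fibroblasts in the hDFCGF system, dosed for 24 h; TIMP-2 level measured by ELISA, fitted in the positive direction against DMSO; cytotoxicity checked in parallel by sulforhodamine B total protein staining.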
# [5] = read-out: Interleukin-1 alpha (IL1a), IL1A (gene 3552); assay: BSK_IMphg_IL1a: BioMAP Diversity Plus: IMphg Assay for Interleukin-1 alpha (IL1a) Biomarker Activity (AID 2284290); details: primary human endothelial cells with macrophages
# Procedure, shortened: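 Human venular endothelial cells co-cultured with macrophages, IMphg system. IL-1α is measured by ELISA 24 h after dosing and fitted in the positive direction against DMSO. Cytotoxicity is assessed by SRB staining of parallel cultures.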
# [6] = read-out: E-selectin (Homo sapiens) (UniProt P16581); assay: BSK_IMphg_ESelectin: BioMAP Diversity Plus: IMphg Assay for Eselectin Biomarker Activity (AID 2284291); details: primary human endothelial cells with macrophages
# Description: (§2) BSK_IMphg is a cell-based, multiplexed-readout assay that uses venular endothelial cells and macrophages, a human vascular primary cell, with measurements taken at 24 hours after chemical dosing in a microplate: 96-well plate.BSK_IMphg_ESelectin is an assay component measured in the BSK_IMphg assay. It measures E-selectin antibody related to regulation of gene expression using ELISA technology.Data from the assay component BSK_IMphg_ESelectin was analyzed at the endpoint, BSK_IMphg_ESelectin, in the positive analysis fitting direction relative to DMSO as the negative control and baseline of activity. Using a type of binding reporter, gain or loss-of-signal activity can be used to understand protein changes. To generalize the intended target to other relatable targets, this assay endpoint is annotated to the 'cell adhesion molecules' intended target family, where the subfamily is 'selectins'.
# as §1
# [7] = BSK_IMphg_SRB: Viability Assessment in the BioMAP Diversity Plus: IMphg Assay (AID 2284292); details: primary human endothelial cells with macrophages;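 also: measured one day after compound addition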
# Procedure, shortened: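 Human venular endothelial cells with macrophages, 24 h after chemical dosing; total protein by 0.1% SRB staining after 10% TCA fixation, read at 560 nm. Positive-direction fitting versus DMSO baseline.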
# [8] = read-out: Macrophage colony-stimulating factor (MCSF), CSF1 (gene 1435); assay: BSK_IMphg_MCSF: BioMAP Diversity Plus: IMphg Assay for Macrophage colony-stimulating factor (MCSF) Biomarker Activity (AID 2284293); details: primary human endothelial cells with macrophages
# Procedure, shortened: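 Co-culture of human venular endothelial cells and macrophages, 24 hours of chemical exposure. M-CSF quantified by ELISA, with parallel SRB total-protein staining for cytotoxicity; activity fitted relative to DMSO.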
# [9] = read-out: Interleukin-10 (IL10), IL10 (gene 3586); assay: BSK_IMphg_IL10: BioMAP Diversity Plus: IMphg Assay for Interleukin-10 (IL10) Biomarker Activity (AID 2284294); details: primary human endothelial cells with macrophages
# Description: as §2, with “plate.BSK_IMphg_IL10” for “plate.BSK_IMphg_ESelectin”, “IL-10” for “E-selectin”, “BSK_IMphg_IL10” for “BSK_IMphg_ESelectin”, “BSK_IMphg_IL10,” for “BSK_IMphg_ESelectin,”, “'cytokine'” for “'cell adhesion molecules'”, “'interleukins'.” for “'selectins'.”
# as §1
# [10] = BSK_IMphg_SRB.Mphg: Macrophage Viability Assessment in the BioMAP Diversity Plus: IMphg Assay (AID 2284295); details: primary human endothelial cells with macrophages
# Procedure, shortened: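 Venular endothelial cells co-cultured with macrophages, read 24 h after dosing. Total protein measured by 0.1% SRB staining after 10% TCA fixation, absorbance at 560 nm. Fitted in positive direction against DMSO baseline.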
# Sequence of E-selectin (Homo sapiens) (P16581 whole entry, looked up): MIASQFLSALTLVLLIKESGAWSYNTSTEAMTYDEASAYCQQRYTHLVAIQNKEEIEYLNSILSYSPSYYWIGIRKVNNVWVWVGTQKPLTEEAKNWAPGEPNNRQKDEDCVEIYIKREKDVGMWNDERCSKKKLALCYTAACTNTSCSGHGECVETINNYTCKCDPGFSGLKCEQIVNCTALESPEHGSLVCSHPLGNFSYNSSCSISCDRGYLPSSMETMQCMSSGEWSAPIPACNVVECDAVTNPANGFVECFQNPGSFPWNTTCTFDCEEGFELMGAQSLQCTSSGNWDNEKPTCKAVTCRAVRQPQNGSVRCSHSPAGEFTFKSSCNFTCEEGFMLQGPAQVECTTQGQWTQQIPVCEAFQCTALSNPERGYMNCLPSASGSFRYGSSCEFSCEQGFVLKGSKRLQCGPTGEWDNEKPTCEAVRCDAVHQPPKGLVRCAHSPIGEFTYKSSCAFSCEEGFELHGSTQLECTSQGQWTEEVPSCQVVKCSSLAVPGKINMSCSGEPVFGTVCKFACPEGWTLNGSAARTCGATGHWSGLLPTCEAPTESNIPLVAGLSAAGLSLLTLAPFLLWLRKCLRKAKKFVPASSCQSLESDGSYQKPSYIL
structure (smiles),measurement,setting,value
O=C(O)C(F)(F)C(F)(F)C(F)(F)C(F)(F)C(F)(F)F,outcome,[1],inactive
same,outcome,[2],inactive
same,outcome,[3],inactive
same,outcome,[4],inactive
same,outcome,[5],inactive
same,outcome,[6],inactive
same,outcome,[7],inactive
same,outcome,[8],inactive
same,outcome,[9],inactive
same,outcome,[10],inactive
O=S(=O)(O)C(F)(F)C(F)(F)C(F)(F)C(F)(F)C(F)(F)C(F)(F)F,outcome,[1],inactive
same,outcome,[2],inactive
same,outcome,[3],inactive
same,outcome,[4],inactive
same,outcome,[5],inactive
same,AC50,[6],37.6 µM (active)
same,outcome,[6],inactive
same,outcome,[7],inactive
same,outcome,[8],inactive
same,AC50,[9],46.3 µM (active) and 19 µM (active)
same,outcome,[10],inactive
O=C(O)C(F)(F)C(F)(F)C(F)(F)C(F)(F)C(F)(F)C(F)(F)C(F)(F)C(F)(F)F,AC50,[1],30 µM (active)
same,outcome,[1],inactive
same,outcome,[2],inactive
same,AC50,[3],30 µM (active) and 44.9 µM (active)
same,outcome,[4],inactive
same,outcome,[5],inactive
same,outcome,[6],inactive
same,AC50,[7],44.9 µM (active)
same,outcome,[7],inactive
same,outcome,[8],inactive
same,AC50,[9],39 µM (active) and 21.3 µM (active)
same,AC50,[10],18 µM (active)
same,outcome,[10],inactive
O=C(O)C(F)(F)C(F)(F)C(F)(F)C(F)(F)C(F)(F)C(F)(F)C(F)(F)C(F)(F)C(F)(F)F,AC50,[1],54.8 µM (active) and 26.9 µM (active)
same,AC50,[2],49.8 µM (active) and 49 µM (active)
same,AC50,[3],45.9 µM (active) and 42.3 µM (active)
same,AC50,[4],11.2 µM (active) and 19.7 µM (active)
same,outcome,[5],inactive
same,AC50,[6],47.6 µM (active) and 50.2 µM (active)
same,AC50,[7],53.8 µM (active) and 46.6 µM (active)
same,outcome,[8],inactive
same,AC50,[9],49.6 µM (active) and 45.5 µM (active)
same,AC50,[10],44.9 µM (active) and 46.2 µM (active)
O=S(=O)(O)C(F)(F)C(F)(F)C(F)(F)C(F)(F)F,outcome,[1],inactive
same,outcome,[2],inactive
same,outcome,[3],inactive
same,outcome,[4],inactive
same,outcome,[5],inactive
same,outcome,[6],inactive
same,outcome,[7],inactive
same,outcome,[8],inactive
same,outcome,[9],inactive
same,outcome,[10],inactive
NS(=O)(=O)C(F)(F)C(F)(F)C(F)(F)C(F)(F)C(F)(F)C(F)(F)C(F)(F)C(F)(F)F,AC50,[1],47.3 µM (active) and 56.6 µM (active)
same,AC50,[2],12.1 µM (active) and 15.7 µM (active)
same,AC50,[3],31.8 µM (active) and 25.7 µM (active)
same,AC50,[4],53.9 µM (active) and 52.3 µM (active)
same,AC50,[5],53.6 µM (active) and 52.9 µM (active)
same,AC50,[6],39.9 µM (active) and 30 µM (active)
same,AC50,[7],51 µM (active) and 48.3 µM (active)
same,AC50,[8],30 µM (active)
same,outcome,[8],inactive
same,AC50,[9],48.2 µM (active) and 47.2 µM (active)
same,AC50,[10],43.4 µM (active) and 48.1 µM (active)
COc1ccc(O)c(C(C)(C)C)c1,outcome,[2],inactive
same,outcome,[4],inactive

# Source: PubChem BioAssay (EPA / NIEHS)
